Activity calls are given as the source filed them.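 The calls were made as follows: active = compounds lowering luciferase light whose fitted half-effect concentration is at most twice the top tested dose; inconclusive = flat curve with 30 to 70% inhibition, or poor fit; inactive = the rest.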

The experiment can be described thus: luciferase signal loss, tTA control fusion, HeLa F-luc tTA cells, dry powder, counter-screen for HIV Env fusion inhibitor project, dose response (AID 687021). The settings on record: luciferase luminescence counterscreen; series mostly up to 35 µM. A general note: The purpose of a counterscreen is to sort out artefacts and off-target activity.
`CCOc1ccc(OCC)c(S(=O)(=O)NCc2ccncc2)c1`: the call was inactive.
The entry for `O=C(CCCn1c(=S)[nH]c2cc3c(cc2c1=O)OCO3)N1CCN(c2ccc(Cl)cc2)CC1` is “inactive”.
For the molecule `Cc1ccc(S(=O)(=O)N(C)C[C@@H]2Oc3ccc(NS(=O)(=O)c4c(C)noc4C)cc3CC(=O)N([C@H](C)CO)C[C@@H]2C)cc1`, the outcome was inactive.
For the molecule `Clc1ccc2c(c1)C(C1=NCCN1)c1ccccc1CS2` (stereo not given), the molecule was called inactive.
The entry for `O=S(=O)(NCc1ccncc1)c1ccc2c(c1)OCCO2` is “inactive”; for `COc1ccc(-c2cc(C(=O)NNC(=S)NC(=O)c3c(-c4ccccc4)noc3C)[nH]n2)cc1` it is “inactive”.
With `CC(=O)Nc1ccc(NC(=O)CN(c2ccc(C34CC5CC(CC(C5)C3)C4)cc2)S(C)(=O)=O)cc1`, the molecule was classed as inactive.
Consider `CCCOc1ccc(S(=O)(=O)NCc2cccnc2)cc1`, for which the outcome was inactive.
As for `CC1(C)CC(NC(=O)C(=O)Nc2ccc(Cl)cc2)CC(C)(C)N1`, the molecule was called inactive.
Turning to `CCOc1ccc(S(=O)(=O)NCc2ccncc2)cc1OCC`, the molecule was classed as inactive.
As for `Cc1noc(C)c1S(=O)(=O)Nc1cccc2c1O[C@@H](CN(C)Cc1ccc(C(F)(F)F)cc1)[C@H](C)CN([C@@H](C)CO)C2=O`, the molecule was classed as inactive.
For the molecule `C[C@@H]1CN([C@H](C)CO)C(=O)c2cccc(NC(=O)C3CCCCC3)c2O[C@H]1CN(C)Cc1ccccc1`, the molecule was classed as inactive.
On to `CCOc1ccc(S(=O)(=O)NCc2ccncc2)cc1Cl`, for which the result was inactive.
On to `CCOc1ccc(S(=O)(=O)NCc2ccncc2)cc1`, for which the molecule was classed as inactive.
As for `Cc1ccc2c(CN3CCN(S(=O)(=O)c4ccc5c(c4)OCCO5)CC3)cc(=O)oc2c1C`, the call was inactive.
